The values that follow come from PubChem BioAssay AID588697 (Southern Research Specialized Biocontainment Screening …, 2011).

Structures are written as SMILES. Records with an inconclusive call do not appear. The source made the active and inactive calls.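 Rule for the calls: active = inhibition of at least 30% at any tested concentration; inactive = the rest, inconclusive results apart.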

In the test the test system is M18 aspartyl aminopeptidase (Plasmodium falciparum 3D7). Kind of test: PfM18AAP inhibitors, dose response, counter-screen for PfM17LAP inhibitor project, biochemical, QFRET fluorogenic substrate (AID 588697). The note with it: recombinant PfM18AAP, H-Glu-NHMec fluorogenic substrate; series mostly up to 100 µM.
Take `CCn1c2ccccc2c2cc(NC(=O)CSc3nc(C)cc(=O)[nH]3)ccc21`: the outcome was inactive. For `COc1ccc(-c2nnc(NC(=O)C3CC(C)=C(C)CC3C(=O)O)s2)cc1` (stereo not drawn), the outcome was inactive.

On to `COC(=O)c1c(NC(=O)C2CC=CCC2C(=O)O)sc(C)c1-c1ccc(C)cc1` (stereo not drawn), for which the result was inactive.

Take `COC(=O)c1cc(OC)c(OC)cc1NC(=O)c1sc2nc(C)ccc2c1N`: the outcome was inactive. Take `COC(=O)c1ccccc1NC(=O)c1ccc2c(Cl)c3c(nc2c1)CCC3`: the result was inactive.

Turning to `O=C(CSc1ccccc1)Nc1cccc2c1C(=O)NC2=O`, the result was inactive. As to `CC1CCc2sc(C(=O)Nc3cccc4c3C(=O)NC4)cc2C1` (stereo not drawn), the outcome was inactive.

As to `CC1=C(C)CC(C(=O)Nc2ccc(Oc3ccc(Cl)cc3)cc2)C(C(=O)O)C1` (stereo not drawn), the outcome was inactive. In the case of `O=C1OCCC1Sc1nnc(NC2CCCCC2)s1` (stereo not drawn), the outcome was inactive. Turning to `O=C(CSc1nc(O)cc(=O)[nH]1)Nc1ccccc1`, the outcome was inactive. For `N[C@@H](Cc1c[nH]c2ccccc12)C(=O)NO`, the outcome was inactive. Take `CC(C)C[C@H](N)C(=O)NO`: the outcome was inactive. On to `Cc1cc(=O)[nH]c(SCC(=O)Nc2ccccc2)n1`, for which the result was inactive. As to `COc1cc(NC(=O)CSc2ccccc2)c(C(=O)O)cc1OC`, the result was inactive. With `O=C(O)c1ccccc1C(=O)Nc1nc2c(s1)CCCC2`, the outcome was inactive.

As to `COc1cc(NC(=O)c2ccc(-c3ccccc3)cc2)c(C(=O)O)cc1OC`, the result was inactive. Turning to `COC(=O)c1c(NC(=O)c2ccccc2C(=O)O)sc2c1CCCC2`, the outcome was inactive. For `COC(=O)c1c(NC(=O)C2CCCCC2C(=O)O)sc2c1CCC(c1ccccc1)C2` (stereo not drawn), the result was inactive.

Turning to `Cc1ccc(NC(=O)CSc2nc(O)cc(=O)n2Cc2ccccc2)cc1`, the result was inactive. With `CCC(C)(C)C1CCc2c(sc(NC(=O)C3CC(C)=C(C)CC3C(=O)O)c2C(=O)OC)C1` (stereo not drawn), the outcome was inactive. Take `O=C(CSc1nccc(=O)[nH]1)Nc1ccc(Oc2ccccc2)cc1`: the outcome was inactive. Regarding `COC(=O)c1ccccc1NC(=O)c1cc2cc3ccc(C)cc3nc2s1`, the outcome was inactive. For `Cc1cc(SCC(=O)Nc2ccccc2C(=O)O)nc2ccccc12` the value was “inactive”; for `CC1=C(C)CC(C(=O)Nc2nc(-c3cc(C)ccc3C)c(C)s2)C(C(=O)O)C1` (stereo not drawn), “inactive”. Regarding `O=C(Cc1cccc2ccccc12)NO`, the outcome was inactive. Consider `NC(N)=NCCC[C@H](N)C(=O)NO`, for which the outcome was inactive. Turning to `O=C(CSc1nccc(=O)[nH]1)Nc1ccc(N2CCOCC2)cc1`, the result was inactive. For the molecule `O=C(Nc1ccc(Cl)cc1)Nc1ccccc1C(=O)O`, the result was inactive.
